# Records with an inconclusive call do not appear. Where a call stands in place of a potency, no number is given. The source made the active and inactive calls. Calls follow the shape of the dose curve; as a rule, active = well fitted curve in the direction sought with a large enough effect; inconclusive = small, poorly fitted or top-dose-only effect, or another doubt; inactive = no such curve, though single readings can be large; an effect the other way counts as inactive or inconclusive. Where a SMILES comes first, the peptide text is derived from it. Bridges are numbered along the chain shown (N, C = ends).
# Assays:
# [1] = biological target: Glutathione peroxidase 1 (Homo sapiens) (UniProt P07203); experiment: Primary qHTS Assay for Inhibitors of Recombinant Selenoprotein Glutathione Peroxidase 1 (GPX1) (AID 1845191); also: nearly all actives have a fitted effect of over 65% in size; also: potency is read from the fitted curve at half-maximal effect
# Glutathione peroxidase 1 (Homo sapiens), sequence (P07203 whole entry, looked up): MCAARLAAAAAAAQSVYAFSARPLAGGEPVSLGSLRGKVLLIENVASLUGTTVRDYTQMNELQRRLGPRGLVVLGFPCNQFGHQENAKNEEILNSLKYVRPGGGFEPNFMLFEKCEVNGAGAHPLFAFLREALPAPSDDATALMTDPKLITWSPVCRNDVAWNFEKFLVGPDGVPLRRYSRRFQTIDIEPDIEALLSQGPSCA
# In short: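 GR-coupled readout: NADPH consumption tracked by fluorescence, ex 340/em 450 nm, at t=0 and after 15 min at RT. Final mix 10 nM GPX1, 1 mM GSH, 0.5 mM CHP, 0.5 mM NADPH, 100 nM GR, 0.01% BSA, following 30 min enzyme–compound preincubation.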
# [2] = biological target: Phospholipid hydroperoxide glutathione peroxidase GPX4 (Homo sapiens) (UniProt P36969); experiment: Primary qHTS Assay for Inhibitors of Recombinant Selenoprotein Glutathione Peroxidase 4 (GPX4) (AID 1845192); also: nearly all actives have a fitted effect of over 65% in size
# Phospholipid hydroperoxide glutathione peroxidase GPX4 (Homo sapiens), sequence (P36969 whole entry, looked up): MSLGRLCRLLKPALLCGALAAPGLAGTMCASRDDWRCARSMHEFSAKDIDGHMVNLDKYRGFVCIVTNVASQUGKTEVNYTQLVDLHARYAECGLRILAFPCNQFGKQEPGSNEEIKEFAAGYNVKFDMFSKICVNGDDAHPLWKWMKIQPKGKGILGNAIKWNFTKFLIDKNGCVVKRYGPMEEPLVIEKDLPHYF
# In short: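 Steps: GPX4 plus compound, 30 min RT; add GR/GSH/NADPH master mix; start with cumene hydroperoxide; read 340/450 nm fluorescence at 0 and 15 min. Finals were 200 nM GPX4, 1 mM GSH, 0.5 mM CHP, 0.5 mM NADPH, 100 nM GR.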
# [3] = biological target: Metallo-beta-lactamase type 2 (Klebsiella pneumoniae) (UniProt C7C422); experiment: qHTS to identify inhibitors of the New Delhi Metallo-beta-lactamase (NDM): assay validation screen against the NCATS LOPAC Collection (AID 1794843);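 also: nitrocefin turnover by NDM-1 measured as 485 nm absorbance at plateau; series mostly up to about 38 µM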
# Metallo-beta-lactamase type 2 (Klebsiella pneumoniae), sequence (C7C422 whole entry, looked up): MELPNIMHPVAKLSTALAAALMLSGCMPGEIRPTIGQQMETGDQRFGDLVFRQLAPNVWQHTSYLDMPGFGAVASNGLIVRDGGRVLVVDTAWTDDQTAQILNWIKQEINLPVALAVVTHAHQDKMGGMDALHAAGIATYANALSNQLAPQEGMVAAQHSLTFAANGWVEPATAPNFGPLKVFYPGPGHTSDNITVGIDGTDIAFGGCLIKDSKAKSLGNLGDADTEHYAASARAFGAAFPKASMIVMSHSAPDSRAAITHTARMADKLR
# In short: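 Nitrocefin hydrolysis (50 uM substrate stock) by NDM-1, 2 nM final, was followed by 485 nm absorbance after compound preincubation; buffer was 50 mM HEPES pH 7.0, 1 uM ZnSO4, 0.01% Tween20.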
# [4] = NCATS anti-infectives library activity on HEK293 viability as a counter-qHTS vs the C. elegans viability qHTS (AID 1745854);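 also: HEK293 cells exposed to compounds for 24 hr before the viability read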
# In short: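 Compound titrations (final up to 41.7 uM) were incubated with HEK293 cells for 24 hr at 37C under 5% CO2. Viable cells were quantified with CellTiter-Glo after 10 min at ambient temperature.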
# [5] = biological target: Luciferin 4-monooxygenase (Photinus pyralis) (UniProt P08659); experiment: Primary firefly luciferase (FLuc) qHTS assay for identification of artifact compounds. (AID 1845220); also: nearly all actives have a fitted effect of over 60% in size
# In short: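 Titrated compounds were incubated 15 min at RT, protected from light, with luciferin and ATP at 10 uM; reaction started with 10 nM FLuc, luminescence imaged at 5 min, and concentration-response fitted by Hill equation.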
# [6] = Primary fluorescence-based thiol-reactive (MSTI) qHTS assay for identification of artifact compounds. (AID 1845221); also: nearly all actives have a fitted effect of over 65% in size; also: potency is read from the fitted curve at half-maximal effect
# In short: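 MSTI probe at 4 uM final in 2% DMSO/PBS pH 7.4; compounds, 1 h at room temperature in dark. Fluorescence Ex/Em 525/598 nm, normalised to Acetyl-MSTI and MSTI, fitted to 4-parameter Hill.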
# [7] = tested on: Nanoluciferase (engineered Oplophorus gracilirostris luciferase); experiment: Primary Nanoluciferase (NLuc) qHTS assay for identification of artifact compounds. (AID 1845222);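 also: NLuc secreted into diluted conditioned medium of S16 cells; series mostly up to about 54 µM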
# In short: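 qHTS format, against NLuc in S16 cell-conditioned medium. Nano-Glo substrate 1:100 was added after 15 min at room temperature. Luminescence was taken after a further 5 min.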
# [8] = Primary redox qHTS assay for identification of artifact compounds. (AID 1845223)
# In short: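 Redox-cycling detection via DTT (250 uM final) oxidation coupled to Amplex Red (25 uM)/HRP (250 mU/mL) in HBSS. 15 min preincubation plus 30 min after DTT, room temperature. Ex/Em 525/598 nm; 4-parameter Hill fit against DMSO and 10 uM DA3003.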
# [9] = Viability counterscreen for antagonist of constitutive androstane receptor (CAR) against the NCATS DSHEA and TCM libraries (AID 1794837);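 also: compound exposure lasted 24 h before viability reading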
# In short: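 HepG2-CYP2B6-hCAR cells, 2,500/well, were exposed 24 hr at 37C to substances together with 48 uM CITCO (final). Viability was read as CellTiter-Fluor fluorescence (Ex/Em 405/540 nm) after 1 hr.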
# [10] = Viability counterscreen for agonist of constitutive androstane receptor (CAR) against the NCATS DSHEA and TCM libraries (AID 1794838);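 also: HepG2 cells with CYP2B6 reporter and hCAR plus 0.75 µM PK11195 antagonist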
# In short: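 HepG2-CYP2B6-hCAR cells (2,500/well) treated 24 h at 37C with compounds plus 0.75 uM PK11195; viability read by CellTiter-Fluor fluorescence, Ex/Em 405/540 nm.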
# [11] = biological target: Nuclear receptor subfamily 1 group I member 3 (Homo sapiens) (UniProt Q14994); experiment: Primary qHTS for agonist of constitutive androstane receptor (CAR) against the NCATS DSHEA and TCM libraries (AID 1794839);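 also: HepG2 cells expressing human CAR with a CYP2B6 reporter plus PK11195 antagonist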
# Nuclear receptor subfamily 1 group I member 3 (Homo sapiens), sequence (Q14994 whole entry, looked up): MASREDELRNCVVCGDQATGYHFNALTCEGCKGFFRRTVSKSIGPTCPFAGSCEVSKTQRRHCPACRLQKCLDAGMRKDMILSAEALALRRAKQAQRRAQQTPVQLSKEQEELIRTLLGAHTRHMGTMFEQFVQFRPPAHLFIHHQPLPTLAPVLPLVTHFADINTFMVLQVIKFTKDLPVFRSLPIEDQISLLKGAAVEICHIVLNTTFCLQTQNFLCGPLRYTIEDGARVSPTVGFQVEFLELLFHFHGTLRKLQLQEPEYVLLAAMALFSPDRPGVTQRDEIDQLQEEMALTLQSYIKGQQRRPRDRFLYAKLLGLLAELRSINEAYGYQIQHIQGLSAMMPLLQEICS
# In short: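 HepG2-CYP2B6-hCAR cells, 2,500/well, attached 5 h, then dosed with 0.75 µM PK11195 (final) for 24 h at 37 °C. Luciferase luminescence read (ONE-Glo); CellTiter-Fluor viability (Ex/Em 405/540 nm) in same wells; CITCO positive control.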
# [12] = HepG2 viability counterscreen (readout 2: ATP content) against the NCATS DSHEA and TCM libraries (AID 1794840)
# In short: (§1)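 HepG2 cells, 1,000/well, attached ~4 h, then exposed ~24 h at 37C to substances. Protease activity read by fluorescence of 25 uM GF-AFC (Ex/Em 380/510 nm) after 30 min; ATP then by CellTiter-Glo luminescence.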
# [13] = HepG2 viability counterscreen (readout 1: protease activity) against the NCATS DSHEA and TCM libraries (AID 1794841);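 also: cells exposed to compounds for about 24 h before the protease read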
# In short: as §1
# [14] = biological target: Cytochrome P450 2D6 (Homo sapiens) (UniProt P10635); experiment: qHTS for inhibitors of CYP2D6 against the NCATS DSHEA and TCM libraries (AID 1919972)
# Cytochrome P450 2D6 (Homo sapiens), sequence (P10635 whole entry, looked up): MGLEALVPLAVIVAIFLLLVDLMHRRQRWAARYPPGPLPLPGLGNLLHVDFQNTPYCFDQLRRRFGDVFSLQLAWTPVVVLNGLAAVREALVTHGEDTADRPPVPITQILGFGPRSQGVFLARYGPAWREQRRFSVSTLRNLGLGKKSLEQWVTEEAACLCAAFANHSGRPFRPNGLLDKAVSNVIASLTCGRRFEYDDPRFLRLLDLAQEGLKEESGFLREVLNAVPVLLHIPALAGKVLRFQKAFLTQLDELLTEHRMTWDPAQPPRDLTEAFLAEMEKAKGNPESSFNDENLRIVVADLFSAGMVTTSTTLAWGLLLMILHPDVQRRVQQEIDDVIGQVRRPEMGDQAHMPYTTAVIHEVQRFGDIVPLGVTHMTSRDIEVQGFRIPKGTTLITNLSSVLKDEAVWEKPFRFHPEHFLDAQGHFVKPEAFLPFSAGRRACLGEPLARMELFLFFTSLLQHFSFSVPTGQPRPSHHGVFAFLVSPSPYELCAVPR
# In short: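 qHTS, concentration–response format with most substances from 19.5 nM. CYP2D6 + pro-luciferin substrate, 15 min with compound, then 1x NADPH regen, 30–45 min RT dark. Glo detection 30 min, luminescence. Quinidine control.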
# [15] = biological target: Cytochrome P450 3A4 (Homo sapiens) (UniProt P08684); experiment: qHTS for inhibitors of CYP3A4 against the NCATS DSHEA and TCM libraries (AID 1919971);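 also: inhibition lowers luminescence from luciferin made by CYP3A4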
# Cytochrome P450 3A4 (Homo sapiens), sequence (P08684 whole entry, looked up, canonical isoform): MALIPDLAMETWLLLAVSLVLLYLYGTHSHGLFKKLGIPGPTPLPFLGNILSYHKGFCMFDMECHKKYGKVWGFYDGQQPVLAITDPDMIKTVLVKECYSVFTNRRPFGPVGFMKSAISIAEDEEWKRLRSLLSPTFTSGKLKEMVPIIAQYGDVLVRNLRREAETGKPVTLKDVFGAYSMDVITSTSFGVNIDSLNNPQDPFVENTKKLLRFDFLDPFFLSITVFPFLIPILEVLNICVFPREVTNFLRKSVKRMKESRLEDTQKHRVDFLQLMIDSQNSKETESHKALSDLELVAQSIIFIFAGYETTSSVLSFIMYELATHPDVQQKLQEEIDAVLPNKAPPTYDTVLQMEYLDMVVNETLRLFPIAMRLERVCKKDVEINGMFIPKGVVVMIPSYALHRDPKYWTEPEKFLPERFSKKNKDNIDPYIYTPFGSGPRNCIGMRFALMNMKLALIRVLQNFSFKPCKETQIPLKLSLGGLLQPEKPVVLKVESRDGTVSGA
# In short: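 Isoform-specific enzyme and substrate levels; enzyme-free wells as background. Reaction: 1x NADPH regenerating system, 30-45 min, room temperature, shielded from light; luminescent detection reagent added, 30 min.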
structure (smiles),measurement,setting,value
C[C@@H]1CN(CC(=O)N2CC(C)(C)c3ncc(Cc4ccc(F)cc4)cc32)[C@@H](CN2CCOC[C@H]2C)CN1,Potency,[1],inactive
same,Potency,[2],inactive
Nc1c(CC(=O)O)cccc1C(=O)c1ccccc1,Potency,[1],inactive
same,Potency,[2],inactive
O=[N+]([O-])c1ccc(Oc2ccc(N=C=S)cc2)cc1,Potency,[1],inactive
C=CCNC1=C2C[C@@H](C)C[C@H](OC)[C@H](O)[C@@H](C)/C=C(\C)[C@H](OC(N)=O)[C@@H](OC)/C=C\C=C(/C)C(=O)NC(=CC1=O)C2=O,Potency,[1],inactive
Cc1cc(-n2c(=O)[nH]c(=O)n(C)c2=O)ccc1Oc1ccc(S(=O)(=O)C(F)(F)F)cc1,Potency,[1],inactive
CCC(c1ccccc1)c1noc(CCN(CC)CC)n1 (stereo not given),Potency,[1],inactive
same,Potency,[2],inactive
CCCN(CC)C(CC)C(=O)Nc1c(C)cccc1C (stereo not given),Potency,[1],inactive
same,Potency,[2],inactive
NCCCC(=O)O,outcome,[3],inactive
same,Potency,[1],inactive
same,Potency,[2],inactive
CCN(CC)CCOC(=O)c1ccc(N)cc1Cl,Potency,[1],inactive
same,Potency,[2],inactive
CC#CCC(C)[C@H](O)/C=C/[C@@H]1[C@H]2C/C(=C/CCCC(=O)O)C[C@H]2C[C@H]1O (stereo not given in full),Potency,[1],inactive
same,Potency,[2],inactive
COc1cc2[nH]c(C)c(CCN3CCN(c4ccccc4)CC3)c2cc1OC,Potency,[1],inactive
Cn1nnnc1SCC1=C(C(=O)O)N2C(=O)[C@@H](NC(=O)[C@H](OC=O)c3ccccc3)[C@H]2SC1,Potency,[1],9.04 µM (active)
CN1C(=O)c2sccc2N(C)c2nc(Nc3ccc(S(N)(=O)=O)cc3)ncc21,Potency,[1],inactive
Cc1c(N)nc(C(CC(N)=O)NCC(N)C(N)=O)nc1C(=O)NC(C(=O)NC(C)C(O)C(C)C(=O)NC(C(=O)NCCc1nc(-c2nc(C(=O)NCCCN[C@@H](C)c3ccccc3)cs2)cs1)C(C)O)C(O[C@@H]1O[C@@H](CO)[C@@H](O)[C@H](O)[C@@H]1O[C@H]1O[C@H](CO)[C@@H](O)[C@H](OC(N)=O)[C@@H]1O)c1cnc[nH]1 (stereo not given in full),Potency,[1],inactive
same,Potency,[2],inactive
NCCCC[C@H](NC(=O)[C@@H]1CCCN1C(=O)[C@@H]1CSSC[C@H](N)C(=O)N[C@@H](Cc2ccccc2)C(=O)N[C@@H](Cc2ccccc2)C(=O)N[C@@H](CCC(N)=O)C(=O)N[C@@H](CC(N)=O)C(=O)N1)C(=O)NCC(N)=O,Potency,[1],inactive
COc1ccc(C(=O)Nc2ccccc2CCC2CCCCN2C)cc1 (stereo not given),Potency,[1],inactive
same,Potency,[2],inactive
Cc1ccc(/C(=C\CN2CCCC2)c2cccc(/C=C/C(=O)O)n2)cc1,Potency,[1],inactive
O=S(O)CNc1ccc(S(=O)(=O)c2ccc(NCS(=O)O)cc2)cc1,Potency,[1],inactive
same,Potency,[2],inactive
CN[C@H]1CC[C@@H](c2ccc(Cl)c(Cl)c2)c2ccccc21,outcome,[3],inactive
same,Potency,[1],inactive
same,Potency,[2],inactive
CCC(C)C(C(=O)OCC[N+](C)(CC)CC)c1ccccc1 (stereo not given),Potency,[1],inactive
same,Potency,[2],inactive
Cc1cc(Nc2ccccc2C(=O)O)ccc1Cl,Potency,[1],inactive
CC(CN1c2ccccc2Sc2ccc(S(=O)(=O)N(C)C)cc21)N(C)C (stereo not given),Potency,[1],inactive
COc1cccc(N2CCN(C3=Nc4c(F)cccc4[C@H](CC(=O)O)N3c3cc(C(F)(F)F)ccc3OC)CC2)c1,outcome,[4],inactive
same,Potency,[5],inactive
same,Potency,[6],inactive
same,Potency,[7],inactive
same,Potency,[8],inactive
CN(C)C(=O)Nc1cccc(-c2ccc(N(C)C)cc2)c1,outcome,[4],inactive
same,Potency,[2],inactive
same,Potency,[6],2.67 µM (active)
same,Potency,[7],inactive
same,Potency,[8],inactive
CCCC(=O)O[C@]1(C(=O)COC(=O)CC)[C@@H](C)C[C@H]2[C@@H]3CCC4=CC(=O)C=C[C@]4(C)[C@@]3(F)[C@@H](O)C[C@@]21C,Potency,[1],inactive
C=C1[C@H]2CC[C@H](C(=O)O)[C@@]23CC[C@H](C3)C1(C)C,outcome,[9],inactive
same,outcome,[10],inactive
same,outcome,[11],inactive
same,outcome,[12],inactive
same,outcome,[13],inactive
same,Potency,[1],inactive
same,Potency,[2],inactive
same,Potency,[5],inactive
same,Potency,[6],inactive
same,Potency,[7],inactive
same,Potency,[8],inactive
same,outcome,[14],inactive
O=C(O)CC(O)(CC(=O)O)C(=O)O,outcome,[9],inactive
same,outcome,[10],inactive
same,outcome,[11],inactive
same,outcome,[12],inactive
same,outcome,[13],inactive
same,Potency,[1],inactive
same,Potency,[2],inactive
same,outcome,[15],inactive
same,outcome,[14],inactive
CC1(C)S[C@@H]2[C@H](NC(=O)[C@H](N)c3ccccc3)C(=O)N2[C@H]1C(=O)OCOC(=O)[C@@H]1N2C(=O)C[C@H]2S(=O)(=O)C1(C)C,Potency,[1],inactive
CCCCc1cc2c(=O)c(C(=O)OC)c[nH]c2cc1OCc1ccccc1,Potency,[1],inactive
same,Potency,[2],inactive
CC(C)(C)NC(=O)[C@H]1CC[C@H]2[C@@H]3CC=C4C=C(C(=O)O)CC[C@]4(C)[C@H]3CC[C@]12C,Potency,[1],inactive
same,Potency,[2],inactive
NCCCC[C@H](NC(=O)[C@@H]1CCCN1C(=O)[C@@H]1CSSC[C@H](NC(=O)CNC(=O)CNC(=O)CN)C(=O)N[C@@H](Cc2ccc(O)cc2)C(=O)N[C@@H](Cc2ccccc2)C(=O)N[C@@H](CCC(N)=O)C(=O)N[C@@H](CC(N)=O)C(=O)N1)C(=O)NCC(N)=O (H-GGGCYFQNCPKG-NH2; disulfide 4-9),Potency,[1],inactive
same,Potency,[2],inactive
CCC(C)(C)OC(=O)N[C@@H](Cc1c[nH]c2ccccc12)C(=O)N[C@@H](CCSC)C(=O)N[C@@H](CC(=O)O)C(=O)N[C@@H](Cc1ccccc1)C(N)=O,Potency,[1],inactive
Cc1ccc(C2(O)CCN(CCCC(=O)c3ccc(F)cc3)CC2)cc1,Potency,[1],inactive
same,Potency,[2],inactive
CC1=C(C(=O)OCCN(Cc2ccccc2)c2ccccc2)C(c2cccc([N+](=O)[O-])c2)C(P2(=O)OCC(C)(C)CO2)=C(C)N1 (stereo not given),Potency,[1],inactive
N#Cc1ccnc(Nc2cc(C3CCN(C4COC4)CC3)cc(N3CCC(F)(F)C3)n2)c1,Potency,[1],inactive

# — PubChem BioAssay (NCATS)
